Bioassay records from PubChem.
PfHsp40 yeast – rescue of yeast from PfHsp40 toxicity, primary screen, S. cerevisiae, ATP luminescence. S. cerevisiae expressing PfHsp40, growth rescue. growth rescue, % at 12.5 µM. hit rate 0.68% among 340,000; in the data active means growth rescue above about 28%, passing the limit was not always enough;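 further: yeast W303a lacking pdr1 and pdr3 grown in galactose medium; growth measured after three days at 30 °C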
ugtP null kill – growth inhibition of ugtP-null S. aureus, primary screen, RN4220 ugtP deletion, OD600. 16 h. growth inhibition, % (no concentration beside the values). hit rate 0.54% among 330,000; in the data active means growth inhibition above about 68%;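 further: plate controls were untreated wells for no effect and antibiotic for full effect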
BJeLR lethal – MLPCN primary cell-based screen for lethality selective to Ras in HRASV12 cells. BJeLR (HRASV12) viability, CellTiter-Glo ATP luminescence, 48 h. inhibition, % (test concentration not listed). hit rate 0.17% among 300,000; in the data active means inhibition above about 50%
PrP 5UTR inh – inhibition of PrP 5' UTR reporter expression | cell-based PrP 5' UTR mRNA reporter, plate reader | inhibition, % (test concentration not listed) | hit rate 0.35% among 340,000; in the data active means inhibition above about 52%; further: 0 = median of the neutral control wells
RN4220 kill – growth inhibition of S. aureus RN4220, primary screen, OD600; inhibition, % (test concentration not listed); 16 h; hit rate 0.33% among 330,000; in the data active means inhibition above about 85%;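 further: plate controls were untreated cells for no effect and reference antibiotic for full effect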
Y pestis TopoI – Yersinia pestis topoisomerase I inhibitors, primary screen, biochemical, cleavage product accumulation, plate reader, single point. activity, % at 10 µM. hit rate 0.064% among 360,000. AID 504884, 2011. DNA topoisomerase I (Yersinia pestis CO92). Y. pestis Topo-I cleavage product accumulation; in the data active means activity above about 50%, passing the limit was not always enough
The depositor's hits bear a star. In the library only some 1.4% were active in any assay of this set; here they are far more common.

For CCCC(C#Cc1ccsc1)=C1c2ccccc2C(=O)N1c1ccccc1 the results were ugtP null kill 17 and RN4220 kill -4.
COC(COC(N)=O)C1=C(N2CC2)C(=O)C(C)=C(N2CC2)C1=O (stereo not drawn) was read as PfHsp40 yeast -1, PrP 5UTR inh -29 and Y pestis TopoI -4.
For O=C(CCl)N1c2ccccc2Sc2c1ccc1ccccc21 the results were PfHsp40 yeast 0, ugtP null kill 100*, PrP 5UTR inh -10, RN4220 kill 94* and Y pestis TopoI 15.
For Cc1oc2c(c1C(=O)c1ccccc1)C(=O)C(=O)c1ccccc1-2 the results were PfHsp40 yeast 97*, ugtP null kill 94*, BJeLR lethal 13, PrP 5UTR inh -60, RN4220 kill 100* and Y pestis TopoI -22.
Cc1cc(C)c2sc(NC(=O)c3ccc([N+](=O)[O-])o3)nc2c1 was read as PfHsp40 yeast 0, ugtP null kill 47, BJeLR lethal -17, PrP 5UTR inh -43, RN4220 kill 61 and Y pestis TopoI 0.
`S=C1NC[C@H](c2ccccc2)N1CCCCC1CCCCC1` gave PfHsp40 yeast 330*, BJeLR lethal 8, PrP 5UTR inh -21 and Y pestis TopoI 29.
Screening ON=Cc1ccc2ccccc2n1 returned ugtP null kill 6 and RN4220 kill 3.
Screening CCC1=NN(C(=O)c2cccc(Br)c2)C(O)(c2ccc(Br)cc2)C1 (stereo not drawn) returned PfHsp40 yeast 91*, ugtP null kill 81, BJeLR lethal 21, PrP 5UTR inh -11, RN4220 kill 61 and Y pestis TopoI 25.
For Cc1ccc(NC=C(C#N)c2ccsc2)cc1 the results were ugtP null kill 1 and RN4220 kill 4.
Screening O=c1oc2c(O)c(O)cc3c(=O)oc4c(O)c(O)cc1c4c23 returned PfHsp40 yeast 152*, PrP 5UTR inh -12 and Y pestis TopoI -11.
`CCCc1nc2c(ccc3ccccc32)cc1CC` gave PfHsp40 yeast 4, ugtP null kill 83*, BJeLR lethal 0, PrP 5UTR inh -8, RN4220 kill -1 and Y pestis TopoI 1.
CCCCCCCCCn1c2c(c(=N)c3c1CCC3)CCCC2 was read as PfHsp40 yeast 6, ugtP null kill 100*, BJeLR lethal 47, PrP 5UTR inh -14, RN4220 kill 100* and Y pestis TopoI 20.
CCOc1ccc(-c2cc(C)[n+](CCc3ccc(OC)c(OC)c3)c(-c3ccc(OCC)cc3)c2)cc1 was read as PfHsp40 yeast 4, ugtP null kill 100*, BJeLR lethal 6, RN4220 kill 100* and Y pestis TopoI 25.
`CCN1C(=Cc2ccc3ccccc3[n+]2CC)C=Cc2ccccc21` gave ugtP null kill 100* and RN4220 kill 100*.
`O=C(c1ccco1)N1C2C=CC(C2)C1(C(F)(F)F)C(F)(F)F` (stereo not drawn) gave PfHsp40 yeast 0, ugtP null kill 13, BJeLR lethal -1, PrP 5UTR inh -20, RN4220 kill 4 and Y pestis TopoI 1.
Screening COC(=O)C1C(c2cccc(C(F)(F)F)c2)NC(=O)N(Cc2ccccc2)C1C (stereo not drawn) returned ugtP null kill 2 and RN4220 kill 5.
Screening Cc1ccc2nc3c(c(C(=O)O)c2c1)CCC3 returned PfHsp40 yeast 0, ugtP null kill 4, BJeLR lethal 1, PrP 5UTR inh -19, RN4220 kill 8 and Y pestis TopoI 6.
For COC(=O)[C@]1(C)NC(c2ccc(-c3ccc(F)cc3)cc2)C2C(=O)N(C)C(=O)C21 (stereo partly drawn) the results were ugtP null kill -14 and RN4220 kill 3.
Cc1cc(Nc2ccc(Cl)cc2)nc(-c2ccccc2O)n1 was read as PfHsp40 yeast 72*, ugtP null kill 6, BJeLR lethal -2, PrP 5UTR inh -1, RN4220 kill -14 and Y pestis TopoI -1.
Screening COc1ccc(NC(=O)c2cc(-c3cc(C)cc(C)c3O)n[nH]2)cc1Cl returned PfHsp40 yeast 1, ugtP null kill 90*, BJeLR lethal 0, PrP 5UTR inh -11, RN4220 kill 50 and Y pestis TopoI -2.
`COc1cc([N+](=O)[O-])cc(/C=N/NC(=O)c2cncc(Br)c2)c1O` gave PfHsp40 yeast 780*, BJeLR lethal -14 and Y pestis TopoI 2.
`Cc1ccsc1C=C1SC(=O)N(CC(=O)N2CCOCC2)C1=O` gave ugtP null kill -7 and RN4220 kill 2.
C=CCc1cccc(/C=N/NC(=O)c2ccccc2OC)c1O was read as PfHsp40 yeast 50*, BJeLR lethal -16, PrP 5UTR inh -22 and Y pestis TopoI -2.
`CC[C@@H](C)[C@@H]1CN([C@@H](CN2CCC[C@H]2CN2C(N)=NC[C@H]2CC(C)C)C(C)C)C(=N)N1CCCC1CCCC1` gave PfHsp40 yeast 1, ugtP null kill 101*, PrP 5UTR inh -5, RN4220 kill 100* and Y pestis TopoI 6.
CC1SC(C)C(=O)N(CC(=O)NCc2ccc(F)cc2)C1=O (stereo not drawn) was read as PfHsp40 yeast -2, ugtP null kill 0, BJeLR lethal 1, PrP 5UTR inh 16, RN4220 kill -2 and Y pestis TopoI 1.
Oc1ccc(N=Nc2ccc3c(c2)OCCO3)c2cccnc12 was read as PfHsp40 yeast 268*, ugtP null kill 4, BJeLR lethal 17, PrP 5UTR inh 17, RN4220 kill 12 and Y pestis TopoI -25.
O=C(O)c1ccc(N/N=C/C(Br)=C/c2ccccc2)cc1 was read as PfHsp40 yeast 183*, BJeLR lethal -3, PrP 5UTR inh -204 and Y pestis TopoI -12.
CC1CCC2C(=O)N3C(CCC(C)C3c3ccc(Br)cc3)C(=O)N2C1c1ccc(Br)cc1 (stereo not drawn) was read as ugtP null kill 6 and RN4220 kill -7.
`O=C(NC1CC1)c1ccccc1` gave Y pestis TopoI 4.
O=[N+]([O-])c1cccnc1N1CCC(c2cc(-c3ccc(Cl)cc3Cl)n[nH]2)CC1 was read as PfHsp40 yeast 1, ugtP null kill 37, BJeLR lethal -1, PrP 5UTR inh -13, RN4220 kill -1 and Y pestis TopoI 3.
